# Data as given in PubChem BioAssay (NCI).
# About 83,000 compounds went through this panel and 20% of them were active in at least one assay; those are over-represented in the sample as a whole.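 Note: values are percent growth. 100 is the growth of untreated cells, values between 100 and 0 indicate rising inhibition; between -100 and 0 indicates cell death.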 The source made the active and inactive calls. How the source made its calls: active means growth percent below 10; inactive means the rest.
# Tested on: UO-31 renal
# Assay: NCI-60 one-dose screen, 48 h (100 = growth as untreated, 0 = no growth, -100 = all killed)
# Details: 10 µM
row,Structure (SMILES),growth
1,O=C(Nc1cccc(-n2cc(-c3ccncc3)c(-c3ccc(O)c(Cl)c3)n2)c1)c1cc(C(F)(F)F)cc(C(F)(F)F)c1,47.8% (inactive)
2,CCCC#CCN(CC)CC,83.5% (inactive)
3,Cc1ccc(S(=O)(=O)OCCN(CCOS(=O)(=O)c2ccc(C)cc2)c2c[nH]c(=O)[nH]c2=O)cc1,82.8% (inactive)
4,CCOC(=O)C(NC(=O)C(Cl)Cl)C(O)c1ccccc1 (stereo not drawn),97.6% (inactive)

# Tested on: TK-10 renal
# Assay: as above
# Details: 10 µM
row,Structure (SMILES),growth
1,CCCCCCCNc1nc(C=O)ncc1-c1ccc(C(F)(F)F)cc1,97% (inactive)
2,CCCCCCN1CCN(Cc2ccc(N(CC)CC)cc2)C(=O)C1=O,25.4% (inactive)
3,O=C(Nc1cccc(-n2cc(-c3ccncc3)c(-c3ccc(O)c(Cl)c3)n2)c1)Nc1ccc(Cl)c(Cl)c1,16.7% (inactive)
4,S=C1SCC(c2ccccc2)S1 (stereo not drawn),107% (inactive)
5,COc1cccc(C(=O)Nc2ccc(CN3CCc4nc5cc(OC)c(OC)cc5cc43)cc2)c1,42.4% (inactive)
6,COc1ccc(-c2nn(-c3cccc(NC(=O)c4cc(C(F)(F)F)cc(C(F)(F)F)c4)c3)cc2-c2ccncc2)cc1Cl,85.5% (inactive)
7,O=C(Nc1ccccc1)Nc1cccc(-n2cc(-c3ccncc3)c(-c3ccc(O)c(Cl)c3)n2)c1,88.8% (inactive)
8,N#CCCN1C/C(=C/c2ccc(Cl)cc2)C(=O)/C(=C/c2ccc(Cl)cc2)C1,-40.9% (active)
9,COc1ccc(-c2nn(-c3cccc(NC(=O)c4cccc(C(F)(F)F)c4)c3)cc2-c2ccncc2)cc1Cl,41% (inactive)
10,COc1ccc([N+](=O)[O-])c(C(=O)O)c1,104% (inactive)
11,CN(C)CCN=c1nc2c(c(N)n1-c1ccccc1)c(=S)n(-c1ccccc1)c(=S)n2-c1ccccc1,47.7% (inactive)
12,O=C(Nc1cccc(-n2cc(-c3ccncc3)c(-c3ccc(O)c(Cl)c3)n2)c1)c1cccc(C(F)(F)F)c1,46.9% (inactive)
13,COc1cccc(NC(=O)c2sc3nc4c(cc3c2N)C(O)CCC4)c1 (stereo not drawn),79.8% (inactive)
14,O=S(=O)(NCCCNc1nccc(-c2c(-c3ccc(F)cc3)nc3sccn23)n1)c1ccc2ccccc2c1,35.4% (inactive)
15,COc1ccc(-c2nn(-c3cccc(NC(=O)Nc4cccc(C(F)(F)F)c4)c3)cc2-c2ccncc2)cc1Cl,11.8% (inactive)
16,COc1ccc(-c2nn(-c3cccc(NC(=O)c4ccc(Cl)c(Cl)c4)c3)cc2-c2ccncc2)cc1Cl,85% (inactive)
17,Cc1c(Cl)cccc1NC(=O)c1sc2nc3c(cc2c1N)C(=O)CCC3,74.3% (inactive)
18,COc1cc(/C=C/C(=O)c2ccc(Cl)cc2)ccc1OS(=O)(=O)c1ccc(C)cc1,116% (inactive)
19,O=C(N/N=C/c1cc2ccccc2c2ccccc12)c1cc(O)c(O)c(O)c1,69.2% (inactive)
20,COc1ccc(-c2nn(-c3cccc(NC(=O)c4ccc(N5CCOCC5)c(C(F)(F)F)c4)c3)cc2-c2ccncc2)cc1Cl,82.8% (inactive)

row,Structure (SMILES),growth
1,COc1ccc(-c2cc(/C=C/C(=O)c3cc(OC)c(OC)c(OC)c3)[nH]n2)cc1OC,-33.2% (active)
2,CC1=C(N2CCOCC2)C(N2CCOCC2)=C(C)C(=O)C1=O,99% (inactive)
3,Cc1ccc(C)c(C(O)(c2cc(C)ccc2C)C2(O)CCCCC2)c1,89.8% (inactive)
4,COc1ccc(-c2nn(-c3cccc(NC(=O)c4ccc5c(c4)OCCO5)c3)cc2-c2ccncc2)cc1Cl,36.2% (inactive)
5,Cc1ncc(-c2ccoc2)c(NC2CCCCCC2)n1,109% (inactive)
6,O=S(=O)(NCCNc1nccc(-c2c(-c3ccc(F)cc3)nc3sccn23)n1)c1ccc2ccccc2c1,83.7% (inactive)
7,COc1ccc2c(c1)nc(N)c1c3cccnc3cn21,51.3% (inactive)
8,O=C(Nc1cccc(-n2cc(-c3ccncc3)c(-c3ccc(O)c(Cl)c3)n2)c1)c1ccc(Cl)c(Cl)c1,104% (inactive)
9,CCN1CCCC1CNC(=O)c1ncc(-c2ccc(C(F)(F)F)cc2)c(NC2CCCCCC2)n1 (stereo not drawn),74.1% (inactive)
10,Clc1ccc(-c2cn(-c3ccccc3)c(-c3ccccc3)n2)c(Cl)c1,-82.9% (active)
11,CCCCCCCCCCCCCCCC(=O)OC1[C@@H](OC(=O)CCCCCCCCCCCCCCC)[C@@H](C(=O)N[C@@H](CCCCN)C(=O)OC)O[C@H]1n1cnc2c(=O)[nH]c(NC(=O)C(C)C)nc21 (stereo partly drawn),101% (inactive)
12,O=c1oc2cc(OS(=O)(=O)c3ccccc3)ccc2c2c1CCCCC2,67.9% (inactive)
13,O=C1Nc2ccccc2C1=NC1CCCCC1,107% (inactive)
14,O=C(Nc1cccc(-n2cc(-c3ccncc3)c(-c3ccc(O)c(Cl)c3)n2)c1)c1ccc(N2CCOCC2)c(C(F)(F)F)c1,73.4% (inactive)
15,O=C(Nc1ccc(OS(=O)(=O)c2ccccc2)cc1)C12CC3CC(CC(C3)C1)C2,68.6% (inactive)
16,O=C(Nc1cccc(-n2cc(-c3ccncc3)c(-c3ccc(O)c(Cl)c3)n2)c1)c1cc(C(F)(F)F)cc(C(F)(F)F)c1,62% (inactive)
17,CCCC#CCN(CC)CC,99.2% (inactive)
18,Cc1ccc(S(=O)(=O)OCCN(CCOS(=O)(=O)c2ccc(C)cc2)c2c[nH]c(=O)[nH]c2=O)cc1,112% (inactive)
19,CCOC(=O)C(NC(=O)C(Cl)Cl)C(O)c1ccccc1 (stereo not drawn),104% (inactive)
